High-throughput results from PubChem.
BAZ2B inh – inhibitors of human BAZ2B bromodomain; 360,000 tested, 4.4% active; AID 504333; Potency, µM (highest dose often 114 µM), inactives show at the top dose activity change, negative = inhibition, usual class: inhibitors; Q9UIF8; AlphaScreen BAZ2B-H3K14Ac peptide displacement; also: % is scaled to controls: 0 for no effect and ±100 for the full control effect; nearly all actives have a fitted effect of over 60% in size
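AlphaScreen displacement: compounds (up to 110uM) incubated 30 min at room temperature with a preformed 50 nM BAZ2B/50 nM biotinylated H3K14Ac peptide complex in PBS pH 7.4 with Tween-20. Donor and acceptor beads at 10 ug/mL final added, 20 min light-protected before reading.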
HP1b binding inh – HP1-beta chromodomain-methylated histone interaction inhibition. P83916. AlphaScreen HP1-beta / biotin-H3K9me3 peptide binding. Potency, µM (titrated, usually from 114 µM), for inactives: top-dose activity change, negative = inhibition, actives largely listed as inhibitors. 390,000 tested, 0.56% active; also: nearly all actives have a fitted effect of over 70% in size
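AlphaScreen: HP1-beta (50 nM) preformed 30 min with biotin-H3(1-18)K9me3 peptide (50 nM) in PBS pH 7.4, 0.01% Tween-20. Compound added for 30 min at RT, then streptavidin donor/nickel chelate acceptor beads (10 ug/mL) for 30 min.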
JMJD2A Tudor – JMJD2A Tudor domain (human) inhibition; O75164; AlphaScreen JMJD2A-Tudor / H3K4me3 peptide binding; Potency, µM (doses to about 114 µM), for the others: at the top dose activity change, negative = inhibition, actives largely listed as inhibitors; 390,000 tested, 4.4% active; AID 504339; also: % is scaled to controls: 0 for no effect and ±100 for the full control effect; nearly all actives have a fitted effect of over 50% in size
GLS inh – inhibitors of human glutaminase (GLS); AID 624170; O94925; Potency, µM (titrated, usually from 45.5 µM), without a hit: at the top dose activity change, negative = inhibition, hits mostly inhibitors; 410,000 tested, 0.21% active; GLS enzymatic activity, qHTS titration; also: % is scaled to controls: 0 for no effect and ±100 for the full control effect
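Two-point fluorescence kinetic (t0, 30 min RT) for hKGA; glutamate detected via glutamate oxidase–HRP–Amplex Red. Substrate: 1 mM L-glutamine solution; buffer 45 mM KH2PO4, pH 8.2.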
L3MBTL1 inh – blocks human L3MBTL1; Q9Y468; AlphaScreen L3MBTL1–H3K9me1 peptide binding; Potency, µM (top dose mostly 57.1 µM), for the others: at the highest dose activity, negative = inhibition, most hits filed as inhibitors; 230,000 tested, 0.66% active; AID 485360; also: % is scaled to controls: 0 for no effect and ±100 for the full control effect; nearly all actives have a fitted effect of over 60% in size
Target sequence (Q9Y468 whole entry, looked up): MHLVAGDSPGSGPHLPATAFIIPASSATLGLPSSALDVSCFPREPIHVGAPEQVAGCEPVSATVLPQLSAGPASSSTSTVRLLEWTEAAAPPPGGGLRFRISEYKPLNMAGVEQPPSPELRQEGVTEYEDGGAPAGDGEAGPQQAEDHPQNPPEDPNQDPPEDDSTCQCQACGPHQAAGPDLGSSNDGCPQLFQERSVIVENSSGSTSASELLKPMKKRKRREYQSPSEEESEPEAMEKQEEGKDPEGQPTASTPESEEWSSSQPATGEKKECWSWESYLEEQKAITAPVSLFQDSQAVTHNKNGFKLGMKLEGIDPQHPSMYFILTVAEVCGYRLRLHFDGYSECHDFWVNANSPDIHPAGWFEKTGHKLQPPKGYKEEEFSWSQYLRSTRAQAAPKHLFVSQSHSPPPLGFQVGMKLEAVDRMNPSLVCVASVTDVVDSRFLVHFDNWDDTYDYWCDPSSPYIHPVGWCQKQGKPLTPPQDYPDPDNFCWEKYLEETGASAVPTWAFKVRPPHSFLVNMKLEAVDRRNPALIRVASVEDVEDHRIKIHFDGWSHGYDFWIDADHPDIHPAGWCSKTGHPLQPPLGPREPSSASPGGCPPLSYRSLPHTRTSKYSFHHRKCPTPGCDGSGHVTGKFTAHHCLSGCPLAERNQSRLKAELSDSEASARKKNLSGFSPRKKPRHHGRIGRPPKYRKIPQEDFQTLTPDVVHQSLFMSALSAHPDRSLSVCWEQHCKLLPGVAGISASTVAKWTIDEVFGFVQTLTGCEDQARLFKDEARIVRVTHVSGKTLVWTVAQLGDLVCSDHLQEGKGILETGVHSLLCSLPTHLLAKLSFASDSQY
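Read-out is AlphaScreen signal from streptavidin donor and nickel chelate acceptor beads (10 ug/mL final each) bridging L3MBTL1 (50 nM) and biotinylated K9-monomethylated H3(1-15) peptide (75 nM), after 30 min compound exposure at room temperature.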
G9a block – blocks human histone lysine methyltransferase G9a; Q96KQ7; G9a H3K9 monomethylation, AlphaScreen, 2 h; Potency, µM (highest dose often 102 µM), inactives show top-dose activity, negative = inhibition, usual class: inhibitors; 350,000 tested, 8.8% active; AID 504332; also: % is scaled to controls: 0 for no effect and ±100 for the full control effect; nearly all actives have a fitted effect of over 75% in size
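G9a (20 nM) preincubated 15 min RT with compounds, then 500 nM biotinylated H3K9 peptide and 20 uM SAM added; 2 h RT reaction. Monomethyl-H3K9 product detected by AlphaScreen with anti-H3K9me1 antibody, streptavidin donor and anti-rabbit IgG acceptor beads.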
* = called active by the depositor; ? = inconclusive; nt = not tested or not shown; [ ] = remark or other dose. Rows were chosen to be rich in hits. Some 10% of all compounds tested hit in one or more screens of this group. Calls follow the shape of the dose curve; as a rule, active = well fitted curve in the direction sought with a large enough effect; inconclusive = small, poorly fitted or top-dose-only effect, or another doubt; inactive = no such curve, though single readings can be large; an effect the other way counts as inactive or inconclusive. Potency is read from the fitted curve at half-maximal effect.

SMILES	BAZ2B inh	HP1b binding inh	JMJD2A Tudor	GLS inh	L3MBTL1 inh	G9a block
O=C(c1cccc(C(F)(F)F)c1)N1CCN(C2CCCCC2)CC1	5%	-4%	-11%	6%	24%[11.4 µM]	-3%[59 µM]
O=C(NCc1ccccc1)/C(=C/c1ccco1)NC(=O)c1ccco1	-2%	19%	1%	-18%	nt	35µM*
COc1ccccc1-c1nnc(C2CCN(S(=O)(=O)c3ccccc3[N+](=O)[O-])CC2)o1	-17%	18%	-32%	1%	nt	40µM*
COc1ccc(C)cc1NC(=O)C1C2C=CC(C2)C1C(=O)O (stereo not given)	3%	10%	-27%	13%	2%	-38%
CC(=O)Nc1nonc1-c1nnc(SCC(=O)Nc2cccc(F)c2)n1-c1ccccc1	-15%	13%	-15%	1%	nt	3%[59 µM]
Cc1cc(C)c2sc(N(CCN(C)C)C(=O)CCS(=O)(=O)c3ccccc3)nc2c1	-28%	6%	?	-13%	nt	40µM*
C#CCOCCOCCOCCNc1nc(N2CCN(C(=O)[C@H](CC(N)=O)n3cc(C(N)[C@@H](C)CC)nn3)CC2)nc(N2CCN(C(=O)[C@H](CCC(=O)O)n3cc([C@@H](N)CCCCN)nn3)CC2)n1 (stereo not given in full)	nt	14%	79µM*	1%	-8%	nt
[O-]c1c[n+](-c2ccccc2)no1	-2%	57%	-18%	-5%	nt	5µM*
Cc1ccc(NC(=O)Cn2nnc(-c3nc(-c4ccncc4)no3)c2N)c(C)c1	-4%	11%	-11%	4%	nt	-6%[59 µM]
O=c1c2ccccc2oc2cc(C#Cc3ccccn3)ccc12	nt	81%	-19%	-4%	nt	nt
CN(C)CCCN(C(=O)c1ccc(S(=O)(=O)N2CCc3ccccc32)cc1)c1nc2ccc(Cl)cc2s1	?	?	?	8%	nt	?
Cc1cccc(OCC(=O)O/N=C(\N)Cc2ccc([N+](=O)[O-])cc2)c1	4%	40%	-13%	11%	11%	35µM*
Oc1ccc2ccccc2c1C=NC1CCCCC1	?	-27%	-31%	-4%	nt	8.9µM*
CCCCOc1ccc(-c2n[nH]c(=S)n2Cc2ccccc2)cc1	-1%	2%	-22%	-27%	nt	20µM*
CCOC(=O)C1CCCCN1Cc1ccc(OC)c(OC)c1 (stereo not given)	56µM*	?	20µM*	12%	5%	32µM*
CN(C)CCNC(=O)c1scc2c1CCCC2	?	25%	89µM*	-2%	nt	nt
C/C(CC(=O)NCc1ccc(F)cc1)=N\NC(N)=S	?	?	?	0%	14%	?
Cc1csc(NC(=O)/C=C/c2ccco2)n1	-38%	10%	-22%	0%	-14%	20µM*
Cc1ccc(-c2nc3ccccc3s2)cc1NC(=S)NC(=O)/C=C/c1ccco1	?	8%	-26%	4%	0%	50µM*
O=C(N/N=C/c1ccncc1)c1cccc(N/N=C/c2ccncc2)c1	-21%	-6%	?	5%	-9%	?
Cc1cc(C)nc(SCC(=O)NC2CCCC2)n1	-2%	15%	1%	-2%	9%	3%
COc1cc(C(CCN2CCCC(C)C2)c2c(OC)cc(OC)c3c(C)cc(=O)oc23)cc(OC)c1OC (stereo not given)	nt	?	-19%	nt	nt	nt
CCCCn1cc(S(=O)(=O)c2ccccc2)c(=O)c2cc(F)c(N3CCC(C)CC3)cc21	5%	29%	-13%	1%	nt	12%[59 µM]
Cc1ccc(-c2cc(C(=O)N/N=C/c3ccc([N+](=O)[O-])o3)c3ccccc3n2)o1	-37%	10%	-35%	-10%	nt	45µM*
Cc1ccccc1-c1nc(CS(=O)(=O)CC(=O)N2CCN(c3ccccc3)CC2)c(C)o1	?	1%	-28%	-1%	nt	?
SMILES	BAZ2B inh	HP1b binding inh	JMJD2A Tudor	GLS inh	L3MBTL1 inh	G9a block
Cc1c(C#N)c(N)nc(Cl)c1C#N	-2%	21%	-1%	-4%	16%	-40%
CCOc1ccc(CCNC(=O)c2sc3ncccc3c2-n2c(C)ccc2C)cc1	22%	29%[57 µM]	-29%	-17%	nt	-35%[59 µM]
Cc1ccc(Cl)cc1N1CCN(C(=O)c2cc(S(=O)(=O)N3CCCC3)c[nH]2)CC1	-35%	-1%	-31%	-2%	nt	-22%[59 µM]
Cc1cccc(Oc2ccccc2NC(=O)CSCC(=O)Nc2cc(C)on2)c1	-32%	9%	-8%	-2%	2%	10µM*
Cc1ccc(C(=O)N/C(=C/c2ccco2)C(=O)NCc2ccco2)cc1	-16%	3%	-23%	85%	nt	45µM*
S=C(Cc1cccnc1)N1CCOCC1	2%	?	79µM*	-2%	11%	2.2µM*
COc1ccc(N2CCN(C(=O)Cc3ccc(Cl)cc3)CC2)cc1	?	-8%	-34%	3%	-10%	50µM*
C=CCc1cc(Cl)ccc1OCCOCCNC(C)CC (stereo not given)	50µM*	?	1.4µM*	7%	8%	10µM*
COc1ccc(N2CCN(C(CNC(=O)C(=O)NC3CC3)c3ccco3)CC2)cc1 (stereo not given)	-25%	30%	-6%	5%	11%	45µM*
Cc1cc(N/N=C/c2ccccc2O)c2ccccc2n1	?	-5%	?	7%	-6%	nt
CCOc1cc(-c2ccc(OC(=O)c3ccc(Cl)cc3)c(OC)c2)cc(=O)c2c(C)oc(C)c12	?	-8%	?	-18%	nt	?
Cc1cc(C)cc(NC(=O)CSc2nc3c([nH]c4ccccc43)c(=O)n2-c2ccc(F)cc2)c1	19%	34%[57 µM]	-6%	-7%	nt	-19%[59 µM]
Cc1cc(C(=O)OCC(=O)c2ccc(Cl)c([N+](=O)[O-])c2)c2cccc(C)c2n1	?	-10%	22µM*	1%	?	?
O=C(O)C(=O)/C(=C\c1cccc2ccccc12)c1ccc2ccccc2n1	4%	43%	-18%	41%	nt	8%
CCc1ccc(CNc2ccc3c(c2)ncn3C)cc1	45µM*	?	?	1%	-8%	3.2µM*
Cc1cc(C)c(NC(=O)c2cc3c(=O)n4ccccc4nc3n2C)c(C)c1	2%	32%	-12%	6%	nt	1%[59 µM]
CCOC(=O)c1[nH]c(C)c(C(=O)N2CCN(c3ccccc3)CC2)c1C	?	-8%	-30%	22%	-12%	14%[2.33 µM]
CCc1ccc(NC(=O)c2ccc3c(=O)n4nc(Nc5ccccc5C)sc4nc3c2)cc1	-10%	12%	-10%	2%	nt	-10%[59 µM]
Cc1nc2c(C(=O)NCc3ccccc3Cl)cnn2c(C)c1Cc1ccccc1	1%	43%	-15%	-12%	nt	0%[59 µM]
CCOC(=O)c1c(-c2ccccc2)oc2ccc(N(C(C)=O)S(=O)(=O)c3ccc(C)cc3)cc12	-1%	12%	-10%	6%	nt	6%[59 µM]
COc1ccc2c(c1)c1c(c(=O)n(-c3cccc(C)c3)c(=O)n1CC(=O)Nc1c(C)cc(C)cc1C)n2C	40%	54%	-2%	-1%	nt	32%[59 µM]
